# Test results from PubChem BioAssay AID743279 (National Center for Advancing Translational Sciences (NCATS), 2014).
# Among all 360,000 compounds or so, about 17,000 (4.7%) were called active. Roughly 5% stayed inconclusive and do not appear here. The full list was thinned out, with actives kept by preference. A number with no mark means an inactive call. No stated cut-off is given here; in the data, active means activity change below about -50%; inconclusive means mostly about -30% to -49%; inactive means weaker than that.
# Experiment: qHTS for Inhibitors of Inflammasome Signaling: IL-1-beta AlphaLISA Primary Screen
# Conditions: THP-1 LPS/ATP IL-1B secretion, 16 h; at 57.5 µM, active compounds read low
# Excerpt: Inflammasomes are a set of intracellular multi-protein complexes that enable autocatalytic activation of inflammatory caspases and drive the innate immune response to counter harmful agents. […] A qHTS assay, based on AlphaLISA technology, was developed to screen the Molecular Libraries Small Molecule Repository (MLSMR) to look for novel inflammasome inhibitors. The assay detects IL-1B using AlphaLISA anti-IL-1B acceptor and donor beads. A decreased emission signal, indicating reduced IL-1B secretion, is the desired outcome for this assay. NIH Chemical Genomics Center [NCGC] NIH Molecular Libraries Probe Centers Network [MLPCN] MLPCN Grant: MH095513 Assay Provider: Shyam Biswal Ph.D., Johns Hopkins University Immunity. 2012 Jul 27;37(1):85-95. PMID: 22819042 [2] Curr Pharm Des. 2012;18(16):2320-8. PMID: 22390695
# Three microliters containing 3000 THP-1 cells were dispensed into the wells of solid, white, tissue culture treated Greiner 1,536-well plates. Library compounds and positive control, Glyburide, were pin-transferred (23 nL) by a Kalypsys pin-tool equipped with a 1,536-pin array, resulting in final compound concentration ranges of 2.5 nM to 57.5 uM. After 1 hr of cell culture incubation (37 °C, 5% CO2), 1 microL of 1 microg/mL lipopolysaccharide (250 ng/mL, final) and 5 mM ATP (1.25 mM, final) were added to stimulate the cells. After 16 hr of cell culture incubation with the compounds, 1.5 uL of anti-IL-1B acceptor beads (6 ug/mL, final) and biotinylated antibody (0.6 nM, final) were added to the plate, followed by a 1 hr incubation at ambient temperature. To detect the secreted IL-1B, 1.5 uL of AlphaLISA SA-Donor beads (24 ug/mL, final) were added, followed by 30 min of incubation in the dark at ambient temperature. The AlphaLISA signal was read by a PerkinElmer EnVision plate reader with an ultrasensitive luminescence detector and 1536 Plate HTS AlphaScreen aperture (excitation of 680nm and emission of 615nm).
# On the % scale 0 is the no-effect control and ±100 the full control effect.
row,Compound,activity change
1,COc1ccc(CSc2nnnn2-c2ccc(C(=O)O)cc2)cc1,-2.8%
2,CCCCNC(=O)N1CCCC(N(C)CCc2ccc(OC)c(OC)c2)C1 (stereo not given),1.87%
3,CC(=O)Nc1ccc(S(=O)(=O)NC(C)C(=O)OCCOc2ccc(F)cc2)cc1 (stereo not given),-84.9% (active)
4,CCCCC[C@H](C)N1C[C@@H](COCc2ccccc2)Oc2cc(N3CCC[C@@H]3CO)ccc2S1(=O)=O,0.594%
5,Cn1c(=O)c([N+](=O)[O-])c(Oc2ccccc2)c2ccccc21,-86.4% (active)
6,O=S1(=O)CCN(C2CCCCCCCCCCC2)CC1,26.7%
7,O=C(Nc1cc(Br)ccc1F)c1nc[nH]c1C(=O)NCc1ccccc1,-4.71%
8,Fc1ccc(NC(=S)N2CCc3[nH]c4ccccc4c3C2)cc1,11.5%
9,C=CCc1cc(C)ccc1OCCCn1ccnc1,-24.1%
10,CCCCn1c(CN2CCN(CCO)CC2)nc2ccccc21,44.1%
11,O=C(/C=C/c1ccc(Cl)cc1Cl)NCc1ccco1,-10.5%
12,CC1CCN(C2=NC(=O)/C(=C/c3ccc(O)cc3)S2)CC1,-16.5%
13,O=C(c1cc(-c2ccc(Cl)s2)nc2ccccc12)N1CCOCC1,-70.8% (active)
14,COc1cccc2cc(C(=O)NCc3ccc(C)cc3)c(=N)oc12,-59.4% (active)
15,COc1cccc(-c2nc3nc(C)cc(C)n3c2NC2CCCCC2)c1,8.2%
16,CCc1nc(C)ccc1OCC(=O)N(CC)CC,6.9%
17,CCOC(=O)/C=C/C(=O)OCC(=O)NC(c1ccccc1)c1ccccc1,-96.9% (active)
18,Cc1cccc(C)c1-n1nnnc1C(CCc1ccccc1)N1CCN(C/C=C/c2ccccc2)CC1 (stereo not given),-7.14%
19,O=C1N[C@@H](Cc2ccccc2)C(=O)N2[C@@H]3N(S(=O)(=O)c4ccc(F)cc4)c4ccccc4[C@]3(Br)C[C@@H]12,-2.75%
20,Cc1cccc(C2c3c(n(C)c(=O)n(C)c3=O)N=C3c4ccccc4C(=O)C32)c1 (stereo not given),13.5%
21,COc1ccc(NS(=O)(=O)c2ccc(NC(=S)NC(=O)/C=C/c3ccc(C)cc3)cc2)nn1,-26.8%
22,CN(C)CCN1CCN(c2cc(-c3cccc(Cl)c3)nc3ccnn23)CC1,6.44%
23,CC1CCCCN1CCCNC(=O)Cn1ncc2c([nH]c3ccccc32)c1=O (stereo not given),14.3%
24,Cc1ccccc1N1CCN(C(=O)c2cccnc2)CC1,-6.96%
25,CCn1cc(CN2CCC(C(=O)Nc3cccc(-c4cccc(Cl)c4)c3)CC2)c(C)n1,-53.4% (active)
